Drawing on PubChem BioAssay (NCI), this text covers growth inhibition for 31 compounds.

About 79,000 compounds went through this panel and 15% of them were active in at least one assay; those are over-represented in the sample as a whole. A number with no mark means an inactive call. The source made the active and inactive calls. Rule as the data show it: active = growth inhibition above about 70%; inactive = the rest.

Assay [1] in a line: NCI Yeast Anticancer Drug Screen. Data for the rad50 strain (AID 155).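 Also: 0% = growth of vehicle-only cultures of the same strain.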 The settings on record: S. cerevisiae rad50 strain growth inhibition; at 50.0 µM; hits give high values. In outline: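 Inhibition values express reduced yeast growth in compound-treated cultures relative to vehicle-treated controls.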
A short description of assay [2]: NCI Yeast Anticancer Drug Screen. Data for the mec2-1 strain (AID 157). The following applies: S. cerevisiae mec2-1 strain, at 50.0 µM, hits give high values. The method in brief:
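Strain: mec2-1 (DNA repair/cell cycle alteration). Compound exposure, then growth measured; inhibition expressed relative to vehicle.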

Assay [3] can be described thus: NCI Yeast Anticancer Drug Screen. Data for the sgs1 mgt1 strain (AID 161).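 Also: 0% = growth of cultures given vehicle only.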 The following applies: S. cerevisiae sgs1 mgt1 strain, at 50.0 µM, hits give high values. The method in brief:
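Inhibition of yeast growth, normalised to vehicle-treated controls, is reported for a strain bearing genetic alterations in DNA damage repair.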

Assay [4] in a line: NCI Yeast Anticancer Drug Screen. Data for the cln2 rad14 strain (AID 165).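 Also: 0% = growth equal to vehicle treated cultures.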 The following applies: S. cerevisiae cln2 rad14 strain, at 50.0 µM, hits give high values. The method in brief:
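Compounds are applied to the cln2 rad14 yeast strain, and growth is then compared with that of vehicle-treated cultures to give inhibition.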

Assay [5] is described as follows: NCI Yeast Anticancer Drug Screen. Data for the bub3 strain (AID 167). The settings on record: S. cerevisiae bub3 mutant strain, at 50.0 µM, hits give high values. The method in brief:
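Steps: expose the mutant yeast strain to compound; grow alongside vehicle-treated cultures; measure growth; express inhibition against the vehicle cultures.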

A short description of assay [6]: NCI Yeast Anticancer Drug Screen. Data for the mlh1 rad18 strain (AID 175). The settings on record: S. cerevisiae mlh1 rad18 strain growth inhibition; at 50.0 µM; hits give high values. In outline: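 Read-out is yeast growth inhibition, calculated against vehicle-only controls. The compound was applied to a strain engineered with DNA damage repair alterations.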

In the case of `Cc1ccnc(=S)[nH]1`, the growth inhibition in assay [1] is 16.9%; in assay [2] it was 5.45%; in assay [3] it was 33.1%; in assay [4], 13.3%; in assay [5] it was 23.6%; in assay [6] it was 18.3%.
Consider `Nc1nc(N)c2nc(-c3ccc(O)cc3)c(-c3ccc(O)cc3)nc2n1`, for which the growth inhibition in assay [1] was -15.5%; in assay [2], -4%; in assay [3], 0.15%; in assay [4] it was 50.6%; in assay [5], 7.9%; in assay [6] it was -13.6%.
As for `COc1cccc2cc(-c3c[nH]c4ccccc34)c(=O)oc12`, the growth inhibition in assay [1] was 1%; in assay [2], 11.2%; in assay [3] it was 11.2%; in assay [4] it was 7%; in assay [5], 1.65%; in assay [6] it was 0.75%.
`COCCNC1CCC2(SCCS2)c2[nH]c3ccccc3c21` (stereo unspecified): the growth inhibition in assay [1] was -10.3%; in assay [2], -12.8%; in assay [3] it was 15.1%; in assay [4], -14%; in assay [5] it was -9%; in assay [6], 40.2%.
Consider `CCCCN(CCCC)c1ccc(S(=O)(=O)c2ccc(N(CCCC)CCCC)cc2)cc1`, for which the growth inhibition in assay [1] was 19.1%; in assay [2] it was 4.95%; in assay [3], 9.4%; in assay [4] it was 30.4%; in assay [5], -2.35%; in assay [6] it was 18.6%.
`O=S(=O)(OCCCC1CC2C=CC1C2)c1ccc(Br)cc1` (stereo unspecified): the growth inhibition in assay [1] is -1.7%; in assay [2], -12.2%; in assay [3] it was -17.6%; in assay [4], -7.05%; in assay [5], 1.85%; in assay [6], 2.45%.
`CCCNC(=O)c1nc(SC)sc1NC(=O)c1ccccc1`: the growth inhibition is 10.3% in assay [1]; 3.5% in assay [2]; -50.1% in assay [3]; 17.6% in assay [4]; 1.95% in assay [5]; 10.9% in assay [6].
On to `COc1ccc(-c2nc(SCC(=O)O)n(-c3ccccn3)c2-c2ccc(OC)cc2)cc1`, for which the growth inhibition in assay [1] is 70.7% (active); in assay [2], 66.5%; in assay [3], 82.3% (active); in assay [4], 83.7% (active); in assay [5] it was 42.9%; in assay [6], 77.7% (active).
On to `O=P(CCc1ccccc1)(OCCCl)OCCCl`, for which the growth inhibition in assay [1] is 10.2%; in assay [2], 2.15%; in assay [3], 3.85%; in assay [4], 14.3%; in assay [5], 6.5%; in assay [6] it was -5%.
Take `CC1(C)CC2=C(SC3C=CC=CC3N2)C(=O)C1C(=O)C(N)=O` (stereo unspecified): the growth inhibition was -34.7% in assay [1]; -15% in assay [2]; -5.05% in assay [3]; -3.65% in assay [4]; -23.1% in assay [5]; -33.8% in assay [6].
For `CC(C)CCNCCC(C)C`, the growth inhibition in assay [1] is 35.7%; in assay [2] it was 25.1%; in assay [3], -2.85%; in assay [4], -36.3%; in assay [5], -14.9%; in assay [6], 21.9%.
As for `C=CCc1ccc(OC(=O)Nc2ccc(S(=O)(=O)CC)cc2)c(OC)c1`, the growth inhibition in assay [1] is 1.65%; in assay [2], -12.8%; in assay [3], -26.4%; in assay [4] it was -19.9%; in assay [5], -14.2%; in assay [6], -10.3%.
On to `CC1CCN(C(=S)[S-])CC1.CC1CCN(C(=S)[S-])CC1.[Zn]`, for which the growth inhibition in assay [1] was 58.9%; in assay [2], 9.05%; in assay [3], 54.2%; in assay [4], 34.2%; in assay [5], 5.85%; in assay [6], 32.9%.
Regarding `Cc1ccc(C)c(NC(=O)C(=O)CC(=O)c2cccc3ccccc23)c1`, the growth inhibition in assay [1] is -15.8%; in assay [2], -33.1%; in assay [3] it was 2.05%; in assay [4] it was 17.1%; in assay [5], -20.8%; in assay [6], -21.1%.
Take `Cc1ccc(NC(=O)Nc2cccc(C(F)(F)F)c2)cc1NC(=O)Nc1cccc(C(F)(F)F)c1`: the growth inhibition in assay [1] is 2.75%; in assay [2], 15%; in assay [3] it was 31.9%; in assay [4] it was 23.7%; in assay [5], -6.6%; in assay [6], 29.6%.
As for `Cc1sc2[nH]c(=O)oc(=O)c2c1C`, the growth inhibition was 44% in assay [1]; -10.1% in assay [2]; 36.2% in assay [3]; 30.1% in assay [4]; 10.5% in assay [5]; 55.8% in assay [6].
Consider `COc1cc(C=O)cc(O)c1O`, for which the growth inhibition in assay [1] was 11.8%; in assay [2] it was 3.05%; in assay [3], -10.6%; in assay [4], -19.2%; in assay [5], -1.9%; in assay [6], -0.6%.
As to `C=C(C)COC(=O)COc1ccc(Cl)cc1`, the growth inhibition in assay [1] is 1.05%; in assay [2] it was -32.7%; in assay [3], -3.5%; in assay [4] it was 0.45%; in assay [5], 3.5%; in assay [6], 5.45%.
Take `COc1ccc(/C=C\c2cc(OC)c(OC)c(OC)c2)cc1OCC(=O)O`: the growth inhibition in assay [1] was -5.95%; in assay [2], -1.75%; in assay [3], 13%; in assay [4], 8.65%; in assay [5], -10.4%; in assay [6], -52.5%.
`O=C1C(N=Nc2ccc(Br)cc2)Sc2nc3ccccc3n21` (stereo unspecified): the growth inhibition is 8.2% in assay [1]; -12.4% in assay [2]; 6.45% in assay [3]; -27.4% in assay [4]; 17.1% in assay [5]; 10.3% in assay [6].
As to `COc1cc(C)c(O)c(C)c1C`, the growth inhibition in assay [1] was -1.9%; in assay [2] it was -4.1%; in assay [3], -6.55%; in assay [4], -30.3%; in assay [5], -13.1%; in assay [6], 8.35%.
Regarding `CC(C)C(CN)(C(C)C)C(C)C`, the growth inhibition was 2.35% in assay [1]; 9.65% in assay [2]; -8.65% in assay [3]; 8.55% in assay [4]; 5.3% in assay [5]; -8.6% in assay [6].
`O=C(CC(=O)Nc1ccccc1)N/N=C/c1cc(N=Nc2ccc(Br)cc2)ccc1O`: the growth inhibition in assay [1] was 16.4%; in assay [2], 24.9%; in assay [3], 53%; in assay [4], 4.65%; in assay [5], 0.2%; in assay [6], 29%.
Turning to `CCOC(=O)C(Cc1ccccc1)NC(=O)c1[nH]cnc1/N=N/N(C)C` (stereo unspecified), the growth inhibition in assay [1] is 44%; in assay [2], -44%; in assay [3], -29.4%; in assay [4] it was -2.05%; in assay [5], 2.8%; in assay [6], -22.3%.
Consider `COc1ccc2c3ccc4c(c3n(C)c2c1)C(=O)c1ccccc1C4=O`, for which the growth inhibition was -38.3% in assay [1]; -36.2% in assay [2]; -53% in assay [3]; -14.7% in assay [4]; -22.8% in assay [5]; -46.1% in assay [6].
For `O=c1c2ccccc2nnn1O`, the growth inhibition in assay [1] was 12.8%; in assay [2], 0.2%; in assay [3], 4.55%; in assay [4], -23.1%; in assay [5], -5.95%; in assay [6], 6.45%.
With `CN1C/C(=C\c2ccc(C(=O)O)cc2)C(=O)/C(=C/c2ccc(C(=O)O)cc2)C1`, the growth inhibition is 33.3% in assay [1]; 5.35% in assay [2]; 28.1% in assay [3]; 20.9% in assay [4]; -5% in assay [5]; 19.7% in assay [6].
As to `COc1ccc(N=Nc2c(-c3ccccc3)nn(C(=O)CC(=O)Nc3ccc(OC)cc3)c2-c2ccccc2)cc1`, the growth inhibition was -17% in assay [1]; -1.7% in assay [2]; -0.8% in assay [3]; -25.4% in assay [4]; 11.7% in assay [5]; -3.35% in assay [6].
Turning to `Nc1cccc(C(F)(F)F)c1[N+](=O)[O-]`, the growth inhibition in assay [1] is -8.25%; in assay [2] it was -28%; in assay [3] it was -22.4%; in assay [4], -23.4%; in assay [5] it was -25.9%; in assay [6] it was 18.1%.
As to `NC(=S)NNC(N)=S`, the growth inhibition in assay [1] is 2.2%; in assay [2] it was -12.9%; in assay [3], -7.3%; in assay [4], 17.4%; in assay [5], -3.2%; in assay [6], 24.5%.
For the compound `CN(C)C(=O)NCc1cccnc1`, the growth inhibition in assay [1] is -21.8%; in assay [2], 10.9%; in assay [3], 0.35%; in assay [4] it was -78.2%; in assay [5], -3.45%; in assay [6] it was -10.7%.
